Assay results: PubChem BioAssay AID1159580 (chemical genetic matrix, 2015)
Screen size: about 5,500 compounds; about 2,000 (36%) were called active. Not shown: some 18% with an inconclusive outcome. Cut-off read from the data, not from the text of the source: active = normalized growth mostly below about 0.91 (no sharp cut-off); inconclusive = no clear call, values can overlap the other calls; inactive = mostly above about 0.92. Some of the results follow.

Experiment: chemical genetic growth profiling, strain panel (AID 1159580);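 note: tested at 20 µM; growth read once vehicle control cultures reached saturation at 30 °C; 1 = growth at the plate median or of vehicle wells; lower values mean less growth of the strain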
Conditions: growth OD
[1] = S. cerevisiae deletion strains, locus YDL101C, strain DUN1, stronger effect = lower value
[2] = S. cerevisiae deletion strains, locus YHR030C, strain SLT2, stronger effect = lower value

Measured: normalized growth

Cc1c(-c2ccnc(N)n2)nnn1-c1ccc(Cl)cc1Cl
inactive: S. cerevisiae deletion strains, locus YAL013W, strain DEP1, stronger effect = lower value 1 | S. cerevisiae deletion strains, locus YBR229C, strain ROT2, stronger effect = lower value 0.974 | [1] 0.981 | S. cerevisiae deletion strains, locus YDR150W, strain NUM1, stronger effect = lower value 1.03 | S. cerevisiae deletion strains, locus YEL061C, strain CIN8, stronger effect = lower value 0.959 | S. cerevisiae deletion strains, locus YGR078C, strain PAC10, stronger effect = lower value 0.985 | [2] 0.732 | S. cerevisiae deletion strains, locus YHR087W, strain rtc3, stronger effect = lower value 0.959 | S. cerevisiae deletion strains, locus YJL187C, strain SWE1, stronger effect = lower value 1.01 | S. cerevisiae deletion strains, locus YJR043C, strain POL32, stronger effect = lower value 1.01 | S. cerevisiae deletion strains, locus YJR075W, strain HOC1, stronger effect = lower value 0.967 | S. cerevisiae deletion strains, locus YKL190W, strain CNB1, stronger effect = lower value 1.01 | S. cerevisiae deletion strains, locus YLR039C, strain RIC1, stronger effect = lower value 0.936 | S. cerevisiae deletion strains, locus YLR058C, strain SHM2 (second series), stronger effect = lower value 0.989 | S. cerevisiae deletion strains, locus YLR085C, strain ARP6, stronger effect = lower value 0.885 | S. cerevisiae deletion strains, locus YLR262C, strain YPT6, stronger effect = lower value 0.932 | S. cerevisiae deletion strains, locus YML094W, strain GIM5, stronger effect = lower value 0.988 | S. cerevisiae deletion strains, locus YMR219W, strain ESC1, stronger effect = lower value 1 | S. cerevisiae deletion strains, locus YMR263W, strain SAP30, stronger effect = lower value 0.98 | S. cerevisiae deletion strains, locus YNL153C, strain GIM3, stronger effect = lower value 0.991 | S. cerevisiae deletion strains, locus YNL298W, strain CLA4 (second series), stronger effect = lower value 0.973 | S. cerevisiae deletion strains, locus YNL322C, strain KRE1, stronger effect = lower value 1.01 | S. cerevisiae deletion strains, locus YNR030W, strain Alg12, stronger effect = lower value 0.975 | S. cerevisiae deletion strains, locus YOL006C, strain TOP1, stronger effect = lower value 0.921 | S. cerevisiae deletion strains, locus YPL055C, strain LGE1, stronger effect = lower value 1.08 | S. cerevisiae deletion strains, locus YPL241C, strain CIN2, stronger effect = lower value 0.957 | S. cerevisiae deletion strains, locus YPR135W, strain CTF4, stronger effect = lower value 0.687 | S. cerevisiae strains, strain wild type, stronger effect = lower value 0.992

O=C1CSC(c2cccnc2)N1c1ccc(Cl)cc1Cl (centres undefined)
inactive: S. cerevisiae deletion strains, locus YAR019C, strain CDC15, stronger effect = lower value 0.986 | S. cerevisiae deletion strains, locus YBL105C, strain PKC1, stronger effect = lower value 0.996 | S. cerevisiae deletion strains, locus YBR135W, strain CKS1, stronger effect = lower value 0.994 | S. cerevisiae deletion strains, locus YBR136W, strain MEC1, stronger effect = lower value 0.99 | S. cerevisiae deletion strains, locus YBR160W, strain CDC28, stronger effect = lower value 0.994 | S. cerevisiae deletion strains, locus YDL017W, strain CDC7, stronger effect = lower value 0.992 | S. cerevisiae deletion strains, locus YDL028C, strain MPS1, stronger effect = lower value 0.992 | [1] 1 | S. cerevisiae deletion strains, locus YDL108W, strain KIN28, stronger effect = lower value 0.985 | S. cerevisiae deletion strains, locus YDL132W, strain cdc53, stronger effect = lower value 0.993 | S. cerevisiae deletion strains, locus YDL214C, strain PRR2, stronger effect = lower value 0.931 | S. cerevisiae deletion strains, locus YDR052C, strain DBF4, stronger effect = lower value 0.997 | S. cerevisiae deletion strains, locus YDR054C, strain cdc34, stronger effect = lower value 0.987 | S. cerevisiae deletion strains, locus YDR226W, strain ADK1, stronger effect = lower value 0.989 | S. cerevisiae deletion strains, locus YDR477W, strain SNF1, stronger effect = lower value 0.919 | S. cerevisiae deletion strains, locus YER123W, strain YCK3, stronger effect = lower value 0.823 | S. cerevisiae deletion strains, locus YER133W, strain GLC7, stronger effect = lower value 0.897 | S. cerevisiae deletion strains, locus YFL009W, strain cdc4, stronger effect = lower value 1 | S. cerevisiae deletion strains, locus YFL029C, strain CAK1, stronger effect = lower value 0.98 | S. cerevisiae deletion strains, locus YFR003C, strain YPI1, stronger effect = lower value 0.99 | S. cerevisiae deletion strains, locus YFR019W, strain FAB1, stronger effect = lower value 0.796 | S. cerevisiae deletion strains, locus YFR028C, strain CDC14, stronger effect = lower value 0.993 | S. cerevisiae deletion strains, locus YGR040W, strain KSS1, stronger effect = lower value 0.93 | S. cerevisiae deletion strains, locus YGR052W, strain FMP48, stronger effect = lower value 0.902 | S. cerevisiae deletion strains, locus YGR092W, strain DBF2, stronger effect = lower value 0.972 | [2] 0.958 | S. cerevisiae deletion strains, locus YHR079C, strain IRE1, stronger effect = lower value 0.964 | S. cerevisiae deletion strains, locus YHR082C, strain KSP1, stronger effect = lower value 0.932 | S. cerevisiae deletion strains, locus YHR205W, strain SCH9, stronger effect = lower value 0.98 | S. cerevisiae deletion strains, locus YIL147C, strain SLN1, stronger effect = lower value 0.998 | S. cerevisiae deletion strains, locus YJL095W, strain BCK1, stronger effect = lower value 0.906 | S. cerevisiae deletion strains, locus YJL128C, strain PBS2, stronger effect = lower value 0.993 | S. cerevisiae deletion strains, locus YJL157C, strain FAR1, stronger effect = lower value 0.948 | S. cerevisiae deletion strains, locus YJR016C, strain ILV3, stronger effect = lower value 0.993 | S. cerevisiae deletion strains, locus YJR066W, strain TOR1 (second series), stronger effect = lower value 0.893 | S. cerevisiae deletion strains, locus YJR066W, strain TOR1, stronger effect = lower value 0.837 | S. cerevisiae deletion strains, locus YKL048C, strain ELM1, stronger effect = lower value 1.01 | S. cerevisiae deletion strains, locus YKL067W, strain YNK1, stronger effect = lower value 0.944 | S. cerevisiae deletion strains, locus YKL101W, strain HSL1, stronger effect = lower value 0.993 | S. cerevisiae deletion strains, locus YKL193C, strain SDS22, stronger effect = lower value 0.989 | S. cerevisiae deletion strains, locus YKL203C, strain TOR2, stronger effect = lower value 0.945 | S. cerevisiae deletion strains, locus YLR113W, strain HOG1, stronger effect = lower value 0.913 | S. cerevisiae deletion strains, locus YLR133W, strain CKI1, stronger effect = lower value 0.962 | S. cerevisiae deletion strains, locus YLR403W, strain SFP1, stronger effect = lower value 0.937 | S. cerevisiae deletion strains, locus YML070W, strain DAK1, stronger effect = lower value 0.939 | S. cerevisiae deletion strains, locus YMR001C, strain CDC5, stronger effect = lower value 0.991 | S. cerevisiae deletion strains, locus YMR205C, strain PFK2 (second series), stronger effect = lower value 0.968 | S. cerevisiae deletion strains, locus YMR277W, strain FCP1, stronger effect = lower value 0.992 | S. cerevisiae deletion strains, locus YNL006W, strain LST8, stronger effect = lower value 0.986 | S. cerevisiae deletion strains, locus YNL020C, strain ARK1, stronger effect = lower value 0.974 | S. cerevisiae deletion strains, locus YNL161W, strain CBK1, stronger effect = lower value 0.985 | S. cerevisiae deletion strains, locus YNL183C, strain NPR1, stronger effect = lower value 0.912 | S. cerevisiae deletion strains, locus YNL207W, strain RIO2, stronger effect = lower value 0.998 | S. cerevisiae deletion strains, locus YNL222W, strain SSU72, stronger effect = lower value 0.99 | S. cerevisiae deletion strains, locus YNL307C, strain MCK1 (second series), stronger effect = lower value 0.952 | S. cerevisiae deletion strains, locus YOL078W, strain AVO1, stronger effect = lower value 0.994 | S. cerevisiae deletion strains, locus YOL136C, strain PFK27, stronger effect = lower value 0.919 | S. cerevisiae deletion strains, locus YOR061W, strain CKA2, stronger effect = lower value 0.939 | S. cerevisiae deletion strains, locus YOR119C, strain RIO1, stronger effect = lower value 0.919 | S. cerevisiae deletion strains, locus YOR231W, strain MKK1, stronger effect = lower value 0.937 | S. cerevisiae deletion strains, locus YOR329C, strain SCD5, stronger effect = lower value 0.99 | S. cerevisiae deletion strains, locus YPL031C, strain PHO85, stronger effect = lower value 0.928 | S. cerevisiae deletion strains, locus YPL153C, strain RAD53, stronger effect = lower value 0.933 | S. cerevisiae deletion strains, locus YPL204W, strain HRR25, stronger effect = lower value 0.92 | S. cerevisiae deletion strains, locus YPL209C, strain IPL1, stronger effect = lower value 0.989 | S. cerevisiae deletion strains, locus YPL256C, strain CLN2, stronger effect = lower value 0.88 | S. cerevisiae deletion strains, locus YPR025C, strain CCL1, stronger effect = lower value 0.984 | S. cerevisiae deletion strains, locus YPR106W, strain ISR1, stronger effect = lower value 1.01 | S. cerevisiae deletion strains, locus YPR111W, strain DBF20, stronger effect = lower value 1 | S. cerevisiae deletion strains, strain NNK1, stronger effect = lower value 0.998 | S. cerevisiae deletion strains, strain TSCII, stronger effect = lower value 0.989
